In PubChem BioAssay AID504847 (National Center for Advancing Translational Sciences (NCATS), 2011):
“And” between values parts separate entries of the source, which are not always exact repeats. Equal entries are not always repeated. The campaign covered roughly 400,000 compounds. About 3,700 (0.93%) were called active. About 3% were inconclusive and are not listed. This excerpt belongs to a sample that is enriched for actives. A number with no mark means an inactive call. The call rests on the fitted dose curve; in most records, active means well fitted inhibition curve with a large enough effect; inconclusive means small, poorly fitted or top-dose-only effect, or another doubt; inactive means no such curve, though single readings can be large or run the other way.

Target: Vitamin D3 receptor (Homo sapiens) (UniProt P11473)
Sequence (P11473 whole entry, looked up): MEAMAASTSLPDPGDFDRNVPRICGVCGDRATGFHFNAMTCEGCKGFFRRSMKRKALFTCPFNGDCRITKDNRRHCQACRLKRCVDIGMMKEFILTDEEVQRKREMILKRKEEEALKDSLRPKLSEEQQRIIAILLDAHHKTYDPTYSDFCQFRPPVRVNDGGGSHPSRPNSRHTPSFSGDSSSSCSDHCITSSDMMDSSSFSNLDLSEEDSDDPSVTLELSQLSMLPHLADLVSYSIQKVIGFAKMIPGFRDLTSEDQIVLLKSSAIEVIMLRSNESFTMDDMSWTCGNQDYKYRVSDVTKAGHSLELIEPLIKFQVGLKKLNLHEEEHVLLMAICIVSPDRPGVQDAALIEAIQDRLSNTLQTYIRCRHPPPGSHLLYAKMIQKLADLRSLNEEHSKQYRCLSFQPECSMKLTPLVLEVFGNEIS
Assay: Inhibitors of the vitamin D receptor (VDR): qHTS
Conditions: VDR-SRC2-3 peptide fluorescence polarization, 2 h; max response, negative = inhibition: stronger effect = lower value
Summary of the method: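 Signal is fluorescence polarization, reporting how far test compounds block the interaction of VDR with the SRC2-3 coregulator peptide after a 2 h room-temperature incubation.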
On the % scale 0 is the no-effect control and ±100 the full control effect; potency means the concentration at half of the fitted maximal effect.

SMILES	max response, negative = inhibition	Potency
COc1ccc(Cl)cc1NC(=O)CSc1nc(=O)[nH]c2c1CCCC2	-3.46%	–
O=C(c1csnn1)N1CCC[C@@]2(CCN(c3cccc(-c4ccccc4)c3)C2)C1	–	44.7 µM (active)
CCn1cc(C(=O)NCC2COc3ccccc3O2)c2cc(OC)c(OC)cc2c1=O (stereo unspecified)	-12.1%	–
O=[N+]([O-])c1ccccc1SNc1ccccn1	-25%	–
CCN1CCN(c2cc(C)c3cc(NC(=O)c4cc(Cl)ccc4OC)ccc3n2)CC1	-8.13%	–
OCCN1CCN(CC/C=C2\c3ccccc3Sc3ccc(C(F)(F)F)cc32)CC1	-15.9%	–
Oc1ccccc1N1CCN(c2ncnc3sc(-c4ccccc4)cc23)CC1	–	22.4 µM (active)
CC1=Nc2cc(C(=O)N3CCC(C)CC3)ccc2Sc2ccc(Cl)cc21	-2.31%	–
CC(=O)Nc1ccc(S(=O)(=O)Nc2ccc(N3CCCCC3)cc2)cc1	6.02%	–
CCc1ccc(NC(=O)CN2CCSc3ccc(S(=O)(=O)N4CCCC4)cc32)cc1	9.86%	–
Cc1cccc(NC(=O)C2CCCN2S(=O)(=O)c2cccc3nsnc23)c1C (stereo unspecified)	-10.9%	–
CCCCn1c(=O)c2oc3ccccc3c2n(CC(=O)Nc2ccccc2OC)c1=O	4.96%	–
COc1cc(Cl)c(C)cc1NC(=O)CCc1nc2cccnc2n1Cc1cccs1	3.57%	–
CC1CCN(C(=O)c2ccc3c(c2)NC(=O)CN3)CC1	8.33%	–
COc1ccc(Br)cc1/C=N/Nc1ccc(S(=O)(=O)Nc2ccccc2C(=O)O)cc1[N+](=O)[O-]	–	79.4 µM (active)
COc1ccccc1-c1noc(CSc2nnc(-c3ccccc3)n2-c2ccc(C)c(C)c2)n1	5.39%	–
CCOC(=O)c1cnc2c(C)cc(Cl)cc2c1NCCc1ccc(OC)c(OC)c1	2.98%	–
Cc1ccc(-c2nc(=N)sn2Cc2ccccc2)cc1	–	17.8 µM (active)
C=CCOc1ccc(/C=C2/C(=O)ON=C2C)cc1OCC	–	79.4 µM (active)

SMILES	max response, negative = inhibition	Potency
CC(Sc1nnnn1C)C(=O)NC(=O)NC1CCCCC1 (stereo unspecified)	15%	–
CCOC(=O)c1ccc(-c2ccc(/C=C(\C#N)C(=O)Nc3ccc(OCC)cc3)o2)cc1	-4.51%	–
CCOc1ccc(S(=O)(=O)Nc2ccc3oc4c(c3c2)CC(C)CC4)cc1 (stereo unspecified)	-17.2%	–
CN1[C@H]2CC(OC(=O)[C@@H](CO)c3ccccc3)C[C@H]1[C@H]1O[C@H]12 (stereo partly specified)	7.07%	–
Cc1cccc(N2C(=O)c3ccc(C(=O)Nc4cccc(C(=O)O)c4)cc3C2=O)c1	13.1%	–
Cc1ccc(-c2nc3ccccn3c2Nc2ccc(F)cc2)o1	-13.1%	–
Cc1cc(C(=O)COC(=O)CCCN2C(=O)c3ccccc3C2=O)c(C)n1C	11.4%	–
C#CCN1C(=O)C(O)(CC(=O)c2cc(OC)ccc2OC)c2ccccc21 (stereo unspecified)	-3.89%	–
CC(=O)OC1CCC2(O)CC1(C)CCC1C2CC1(C)C (stereo unspecified)	-16.3%	–
CCN(CCCNC(=O)c1ccc2c(c1)NC(=O)CN2C)c1cccc(C)c1	–	79.4 µM (active)
CC(C)(C)c1nnc(NC(=O)C2c3ccccc3Oc3ccccc32)s1	–	35.5 µM (active)
CCOc1cc(C(=O)Nc2nnc3n2CCS3)cc(OCC)c1OCC	-8%	–
CCOC(=O)c1c(NC(=O)Cc2coc3ccc(CC)cc23)sc2c1CCC2	2.49%	–
O=C(O)CCCN1C(=O)c2ccccc2Sc2ncccc21	23.5%	–
CCN(CC)S(=O)(=O)c1ccc2c(c1)nc(CN(C)C(=O)Nc1ccc(Cl)cc1)n2C	11%	–
Clc1cccc(-c2nc3nc4ccccc4nc3n2Cc2ccco2)c1	4.83%	–
CCOC(=O)N1CCc2c(sc(NCc3cccc(F)c3)c2C(=O)Nc2ccccc2OCC)C1	-13.2%	–
COC1=CC(=O)OC(c2ccc(OC)cc2)C1 (stereo unspecified)	6.19%	–
O=C1N=C(N2CCc3ccccc3C2)S/C1=C\c1ccc(O)cc1	17.3%	–

SMILES	max response, negative = inhibition	Potency
COc1ccc(-c2nc3cnc(Oc4ccccc4)nc3n(Cc3cccs3)c2=O)cc1	-0.524%	–
CC(=O)c1ccc(NS(=O)(=O)c2ccc(-c3cc(C)no3)s2)cc1	-0.0795%	–
Cc1cccc(C)c1Nc1c(-c2ccccc2O)nc2ncccn12	11.5% and -13.4%	–
CCOC(=O)C1C/C(=C\C(C)=O)c2cccc(C(F)(F)F)c2O1 (stereo unspecified)	-3.65%	–
CC1CCN(C(=S)c2cccc([N+](=O)[O-])c2)CC1	9.7%	–
COc1cc(C(=O)NCc2ccncc2)cc(Br)c1OCc1ccccc1	-8.88%	–
COc1ccc(S(=O)(=O)NCc2cccn2Cc2cccc(C)c2)cc1	-9.31%	–
CC1CCCN(C(=O)c2cc(-c3ccco3)nc3ccccc23)C1 (stereo unspecified)	–	35.5 µM (active)
Cc1cccc(NC(=O)Cn2nc(-c3ccc(Cl)cc3)c3ccccc3c2=O)c1	4.43%	–
COC(=O)c1cccc(N2C(=O)C3C4C=CC(CC4)C3C2=O)c1 (stereo unspecified)	12.5%	–
FC(F)(F)C1CCCN(c2nsc3ccccc23)C1 (stereo unspecified)	–	20 µM (active)
CC(C)NC(=O)N1CC[C@@]2(CCCN(C(=O)c3ccco3)C2)C1	-6.63%	–
COc1ccc(CC(=O)NCC(=O)N/N=C/c2cc(Br)ccc2OC)cc1	13.7%	–
COc1ccc(-n2c(SC)nc(O)cc2=O)cc1	-7.87%	–
O=C(Cc1ccccc1)Nc1sc2c(c1C(=O)Nc1ccc(Br)cc1)CCC2	1.17%	–
CCOC(=O)c1c(NC(=O)CSc2nccc(=O)[nH]2)sc(C)c1C	-12.3%	–
COC(=O)c1ccc(-c2nc3cc(NC(C)=O)ccc3o2)cc1	-22.5%	–
Cc1cccc(N2CCN(C(=O)c3oc(=O)c4ccccc4c3-c3ccccc3)CC2)c1C	-3.42%	–
